Inconclusive results are not listed. Active and inactive are the calls of the source. The call rests on the fitted dose curve; in most records, active means well fitted curve in the direction sought with a large enough effect; inconclusive means small, poorly fitted or top-dose-only effect, or another doubt; inactive means no such curve, though single readings can be large; an effect the other way counts as inactive or inconclusive.
Legend:
[1] = OV-KATE Cancer Cell Toxicity qHTS against the NCATS CANVASS Library (AID 1347345)
Method in brief: (§1)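 Bortezomib titration and single-dose wells served as plate controls. Test compounds, 11 points, acted on 1000 cells/well for 72 h at 37 degrees C; CellTiter-Glo luminescence quantified remaining viable cells.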

[2] = OV-SAHO Cancer Cell Toxicity qHTS against the NCATS CANVASS Library (AID 1347348); further: nearly all actives have a fitted effect of over 55% in size
Method in brief: as §1

[3] = SW1088 Cancer Cell Toxicity qHTS against the NCATS CANVASS Library (AID 1347350); further: nearly all actives have a fitted effect of over 75% in size
Method in brief: as §1

[4] = UWB1.289-WTBRCA1 Cancer Cell Toxicity qHTS against the NCATS CANVASS Library (AID 1347354)
Method in brief: (§2)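 Using an ATP-based luminescent reagent after three days of treatment, toxicity is scored across an eleven-concentration range in wells holding 1000 cells each.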

[5] = HEK-293 Cancer Cell Toxicity qHTS against the NCATS CANVASS Library (AID 1347355); further: potency means the concentration at half of the fitted maximal effect; nearly all actives have a fitted effect of over 65% in size
Method in brief: as §2

[6] = HPAF-II 24hr Apoptosis Induction qHTS against the NCATS CANVASS Library (AID 1347356)
Method in brief: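 Using an 11-point qHTS format, HPAF-II cells in DMEM/10% FBS received compounds for 24 h; doxorubicin titration as control. Caspase-3/7 activity quantified by DEVD-luciferase luminescence.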

[7] = HEK293 18hr Apoptosis Induction qHTS against the NCATS CANVASS Library (AID 1347357)
Method in brief: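 HEK293 cells (500 per well, DMEM with 10% FBS) were treated with natural products, incubated 18 hours at 37 degrees C, then caspase-3/7 activity was read by Caspase-Glo luminescence after 15 min at room temperature.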

AA1029 = assay: qHTS profiling for inhibitors of Plasmodium falciparum proliferation (AID 504749); further: nearly all actives have a fitted effect of over 60% in size; further: potency means the concentration at half of the fitted maximal effect; conditions: P. falciparum in erythrocytes, SYBR Green DNA, 72 h; series mostly up to 28.7 µM
Method in brief: (§3)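 Fluorescence of SYBR Green-bound parasite DNA, read at 485/535 nm, served as the growth measure. Infected erythrocytes were cultured with compound 72 h; artemisinin (0.29 uM) and DMSO wells defined the normalization range.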

CP260 = assay: as above; conditions: P. falciparum in erythrocytes, SYBR Green DNA, 72 h; series mostly up to 28.7 µM
Method in brief: as §3

CP286 = assay: as above; conditions: P. falciparum in erythrocytes, SYBR Green DNA, 72 h; series mostly up to 28.7 µM
Method in brief: as §3

DIV14 = assay: as above; conditions: P. falciparum in erythrocytes, SYBR Green DNA, 72 h; series mostly up to 28.7 µM
Method in brief: as §3

DIV17 = assay: as above; conditions: P. falciparum in erythrocytes, SYBR Green DNA, 72 h; series mostly up to 28.7 µM
Method in brief: as §3

ICS = assay: as above; conditions: P. falciparum in erythrocytes, SYBR Green DNA, 72 h; series mostly up to 28.7 µM
Method in brief: as §3

JCK = assay: as above; conditions: P. falciparum in erythrocytes, SYBR Green DNA, 72 h; series mostly up to 28.7 µM
Method in brief: as §3

N140 = assay: as above; conditions: P. falciparum in erythrocytes, SYBR Green DNA, 72 h; series mostly up to 28.7 µM
Method in brief: as §3

PC15 = assay: as above; conditions: P. falciparum in erythrocytes, SYBR Green DNA, 72 h; series mostly up to 28.7 µM
Method in brief: as §3

TAB165 = assay: as above; conditions: P. falciparum in erythrocytes, SYBR Green DNA, 72 h; series mostly up to 28.7 µM
Method in brief: as §3

[8] = Confirmation and Secondary Assay for Modulators of Hemoglobin Beta Chain Splicing at IVS2 654 locus (AID 910);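 further: per-well total GFP intensity by laser scanning cytometry after 2-day treatment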
Method in brief: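 HeLa cells stably carrying EGFP interrupted by mutant beta-globin IVS2-654 intron (CMV-driven) were treated with compound for 2 days at 37C; corrected splicing was scored as total peak GFP intensity per well (488 nm excitation, 500-520 nm emission).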

[9] = Confirmation and Secondary Assay for Modulators of Hemoglobin Beta Chain Splicing at IVS2 705 locus (AID 930);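 further: HeLa cells stably expressing the EGFP-705 splicing reporter; GFP fluorescence per well restored by corrected splicing of the IVS2-705 intron in EGFP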
Method in brief: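 Fluorescence gain (488 nm laser, 500-520 nm PMT) reflects restored correct splicing of a mutant IVS2-705 intron inside EGFP in stably transfected HeLa cells after 2-day compound treatment.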

CP266 = assay: qHTS profiling for inhibitors of Plasmodium falciparum proliferation (AID 504749); further: nearly all actives have a fitted effect of over 60% in size; further: potency means the concentration at half of the fitted maximal effect; conditions: P. falciparum in erythrocytes, SYBR Green DNA, 72 h; series mostly up to 28.7 µM
Method in brief: as §3

Measured: Potency

COc1ccc([C@@H]2c3cc4c(cc3C(=O)[C@H](C)C2C)OCO4)cc1OC (stereo partly drawn)
inactive: [1] | [2] | [3] | [4] | [6] | [7]
active: [5] 18.7 µM

C[C@@]12C(=O)OC(=O)[C@]1(C)[C@H]1CC[C@@H]2O1
active: AA1029 3.16 µM | CP260 0.631 µM | CP286 2.82 µM | DIV14 1.14 µM | DIV17 2.03 µM | ICS 3.98 µM | JCK 3.98 µM | N140 4.47 µM | PC15 3.98 µM | TAB165 2 µM

C=C1CCC2[C@](C)(CO)C(O)CC[C@]2(C)C1C/C=C1/C(=O)OCC1O (stereo partly drawn)
inactive: [8] | [9] | CP266

COC1=C(OC)C(=O)C(C/C=C(\C)CC/C=C(\C)CC/C=C(\C)CC/C=C(/C)CC/C=C(\C)CC/C=C(\C)CC/C=C(\C)CC/C=C(\C)CC/C=C(\C)CCC=C(C)C)=C(C)C1=O
inactive: [8] | [9]

CC(/C=C1\SC(=S)N(CC(=O)O)C1=O)=C\c1ccccc1
inactive: AA1029 | CP260 | CP266 | CP286 | DIV14 | DIV17 | ICS | JCK | N140 | PC15 | TAB165

From PubChem BioAssay (NCATS)
